Bioassay records deposited in PubChem BioAssay by National Center for Advancing Translational Sciences (NCATS).
MCF10A rerep: A quantitative high throughput screen for small molecules that induce DNA re-replication in MCF 10a normal breast cells | MCF 10A DNA re-replication, Hoechst nuclear intensity, 48 h | Potency, µM (series often up to 46.1 µM), actives largely listed as activators | actives 2.9% (n = 350,000) | AID 624296, 2012; further: nearly all actives have a fitted effect of over 50% in size
KB-3-1 tox: qHTS assay for MDR1-selective chemotherapeutics: Primary screen using the parental adenocarcinoma cell KB-3-1. KB-3-1 viability, CellTiter-Glo ATP luminescence, 72 h. Potency, µM (highest dose often 46.1 µM), usual class: cytotoxic. actives 1.4% (n = 400,000). AID 1347075, 2019; further: nearly all actives have a fitted effect of over 60% in size
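Viability of parental KB-3-1 cells, measured by CellTiter-Glo luminescence, followed a 72 h incubation at 37 °C with pinned compounds in phenol-red-free DMEM containing 10% FBS.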
KB-V1 cytotox: qHTS assay for MDR1-selective chemotherapeutics: Primary screen using the drug-selected MDR subline cells KB-V1; AID 1347076, 2019; KB-V1 MDR cells viability, CellTiter-Glo, 72 h; Potency, µM (top dose mostly 46.1 µM), hits mostly cytotoxic; actives 3.4% (n = 400,000); further: nearly all actives have a fitted effect of over 60% in size
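Readout: CellTiter-Glo luminescence, 10 min after addition. Cells: KB-V1 MDR subline, 72 h at 37 degrees C with compound. Analysis: corrected, normalized data fitted to concentration-effect curves.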
Giardia killer: Small Molecules that selectively kill Giardia lamblia: qHTS; AID 540267, 2011; Giardia lamblia trophozoite viability; activity change, % at 7.66 µM, hits read low; actives 0.15% (n = 340,000); in the data active means activity change below about -80%; inconclusive means between about -30% and that limit;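 further: parasites exposed to compound for two days anaerobically before the ATP read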
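Killing of trophozoites was scored by loss of ATP luminescence after a 48 hrs anaerobic exposure to compounds at 37 deg C, using 100 cells per well.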
SW480 rereplic: A quantitative high throughput screen for small molecules that induce DNA re-replication in SW480 colon adenocarcinoma cells. SW480 DNA re-replication, Hoechst DNA content imaging, 48 h. actives 1.8% (n = 340,000). Potency, µM (highest dose often 46.1 µM), most hits filed as activators; further: nearly all actives have a fitted effect of over 55% in size
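DNA re-replication was detected as more nuclei of elevated Hoechst intensity after 48 hr exposure to compound (23 nL pinned per well of 250 cells).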
ASM inhibitor: Inhibitors of Secretory Acid Sphingomyelinase (S-ASM): qHTS | placental ASM, HMU-PC fluorogenic substrate, 60 min | Potency, µM (titrated, usually from 57.5 µM), actives largely listed as inhibitors | actives 0.006% (n = 340,000)
Target sequence (P17405 47-631 limits assumed): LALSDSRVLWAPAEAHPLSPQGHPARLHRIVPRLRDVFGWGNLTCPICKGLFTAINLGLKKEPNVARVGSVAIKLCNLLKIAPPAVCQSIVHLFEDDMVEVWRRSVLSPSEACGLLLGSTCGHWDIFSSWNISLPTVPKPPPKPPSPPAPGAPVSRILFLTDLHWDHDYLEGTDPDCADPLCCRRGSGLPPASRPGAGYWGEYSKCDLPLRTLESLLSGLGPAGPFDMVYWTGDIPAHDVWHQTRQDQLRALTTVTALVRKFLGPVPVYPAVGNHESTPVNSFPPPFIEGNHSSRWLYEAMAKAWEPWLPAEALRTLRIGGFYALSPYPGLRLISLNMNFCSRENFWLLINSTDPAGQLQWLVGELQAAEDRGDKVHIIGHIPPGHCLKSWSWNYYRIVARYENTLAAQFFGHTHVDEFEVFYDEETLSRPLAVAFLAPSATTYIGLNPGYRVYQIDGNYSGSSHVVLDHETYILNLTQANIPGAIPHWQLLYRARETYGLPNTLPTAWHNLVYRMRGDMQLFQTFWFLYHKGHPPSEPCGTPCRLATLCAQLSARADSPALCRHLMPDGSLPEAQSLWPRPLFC
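qHTS format. ASM enzyme prepared from human placenta hydrolyses the fluorogenic substrate HMU-PC0 (9 uM final) over 60 min at 37 °C after a 10 min compound preincubation.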
Hits are given with their value; 0 = inactive; ? = inconclusive; - = no result given. Compounds with a hit are over-represented: about 6.9% of the library has one in this group of screens. Unless noted, the call rests on the fitted dose curve; in most records, active means well fitted curve in the direction sought with a large enough effect; inconclusive means small, poorly fitted or top-dose-only effect, or another doubt; inactive means no such curve, though single readings can be large; an effect the other way counts as inactive or inconclusive.

SMILES	MCF10A rerep	KB-3-1 tox	KB-V1 cytotox	Giardia killer	SW480 rereplic	ASM inhibitor
O=C(CCCSc1nc(-c2ccco2)cc(C(F)(F)F)n1)Nc1ccc2c(c1)OCO2	0	0	0	0	0	0
CC(=O)c1ccc(NC(=O)COCc2cc(-c3ccc(F)cc3)on2)cc1	-	0	0	-	-	-
CN1CCN(c2ccc(NC(=O)CSc3nnnn3-c3ccccc3Cl)cc2)CC1	?	0	0	0	20.6µM	0
Cc1oc2c(cc(NS(=O)(=O)c3cccs3)c3ccccc32)c1C(=O)OC(C)C	13µM	0	0	0	0	0
O=C(Nc1cc(Cl)cc(Cl)c1)c1cc(S(=O)(=O)N2CCC3(CC2)OCCO3)ccc1F	-	0	0	-	-	-
CCOc1ccc(S(=O)(=O)c2cc3cccc(OCC)c3oc2=O)cc1	-	0	0	-	-	-
CC(=O)c1ccc(OCc2ccc(C(=O)c3ccccc3)cc2)cc1	0	15µM	16µM	0	0	0
COc1cc(OC)cc(C(=O)NC(C(=O)Nc2ccc3c(c2)OCCO3)C(C)C)c1 (centres undefined)	0	0	0	0	0	0
CC/C(=N/NC(=O)c1ccccc1O)c1c(C)[nH]n(-c2ccccc2)c1=O	?	?	?	0	23.1µM	0
CCCN1C(=O)c2ccccc2NC1c1ccc(O)c(OCC)c1 (centres undefined)	0	0	0	0	0	0
COc1ccc(OC)c(CNC(=O)C2COc3ccccc3C2)c1 (centres undefined)	-	0	0	-	-	-
CN(C)S(=O)(=O)c1ccc(N2CCCC2)c(C(=O)Nc2nccs2)c1	0	0	?	0	0	0
Cc1ccc(S(=O)(=O)N2CCC[C@H]2C(=O)OCC(=O)Nc2ccc3c(c2)OCO3)cc1	0	0	0	0	0	0
CSCCC(NC(=O)COc1ccccc1)C(=O)N(C)Cc1c(F)cccc1Cl (centres undefined)	-	0	?	-	-	-
O=C(Nc1ccc(Cl)c(Cl)c1)Nc1ccon1	11.6µM	11.6µM	7.31µM	0	10.3µM	-
O=C(/C=C/c1cn(-c2ccccc2)nc1-c1cccnc1)N1CCCC1	0	0	0	0	0	0
O=C(NCC(c1ccco1)N1CCN(c2ccc(F)cc2)CC1)C1CCCCC1 (centres undefined)	0	0	?	0	0	-
O=C(NC1CC1)c1cccc(NC(=O)c2cnn(-c3ccccc3)n2)c1	0	0	14.6µM	0	0	0
CCn1cc(CNC(=O)CCSc2nc(-c3ccco3)cc(C(F)(F)F)n2)cn1	?	?	4.6µM	0	?	0
CC1CN(C(=O)Nc2ccc(C(=O)NCc3ccccc3F)cc2)c2ccccc2S1 (centres undefined)	-	0	0	-	-	-
COc1cc2c(NC3CCN(C(C)C)CC3)nc(N3CCCN(C)CC3)nc2cc1OCCOCCN(C)C	-	?	0	-	-	-
CCCNC(=O)c1cnc2c(-c3ccc(OCC)c(OCC)c3)c(C)nn2c1-c1ccccc1	-	0	0	-	-	-
COCCCNC(=S)N1CCN(c2nc3ccccc3s2)CC1	0	?	14.6µM	0	0	0
CC(NC(=O)c1ccnc(C(C)(C)C)c1)c1ccccc1 (centres undefined)	0	?	18µM	0	0	0
Cc1cc(C(=O)Nc2c(C)nn(Cc3c(Cl)cccc3Cl)c2C)no1	0	0	9.2µM	0	0	0
SMILES	MCF10A rerep	KB-3-1 tox	KB-V1 cytotox	Giardia killer	SW480 rereplic	ASM inhibitor
Cc1ccccc1NS(=O)(=O)c1ccc(C(=O)NCC(c2ccco2)N(C)C)cc1 (centres undefined)	?	0	15µM	0	0	0
COc1cc(C)cc(OC)c1OCC(=O)Nc1cc(C)on1	0	0	21µM	0	0	0
COc1cc(C(=O)NC(=S)Nc2nc(-c3ccc(F)cc3)cs2)cc(OC)c1OC	0	?	0	0	0	0
N#CC1=C(N)Oc2cc3ccccc3cc2C1c1cccnc1 (centres undefined)	7.1µM	5.8µM	?	0	18µM	0
O=C(C(O)c1ccccc1)N1CCN(S(=O)(=O)c2ccc(OC(F)(F)F)cc2)CC1 (centres undefined)	-	0	?	-	-	-
CCCc1nc2ccccc2n2c(-c3cccc(C)c3)c3c(=O)n(C)c(=O)n(C)c3c12	-	0	0	-	-	-
CC(Nc1nc(-c2ccccc2)nc2ccccc12)c1ccccc1 (centres undefined)	?	?	0	0	0	0
COC(=O)[C@@]12C[C@@H](CC(=O)NCCc3ccccc3OC)C(=O)N(CCc3ccc(OC)c(OC)c3)C1=CCC(C)(C)C2	-	?	21µM	-	-	-
C/C(=N\NC(=O)c1ccccc1O)c1c(O)cc(C)oc1=O	?	0	?	0	5.8µM	0
Cc1nc(C)c(C(=O)NCc2ccccc2Cl)o1	0	?	20.6µM	0	0	0
COc1ccc(Cn2c(CCC(=O)Nc3cc(OC)c(OC)c(OC)c3)nc3cccnc32)cc1	-	0	0	-	-	-
O=C(N/N=C/c1cn(-c2ccccc2)nc1-c1cccnc1)c1cccnc1	0	0	0	0	0	0
O=C1[C@H]2[C@@H](C(=O)N1c1cc(Cl)cc(Cl)c1)[C@]1(C(=O)Nc3ccccc31)N1CCC[C@@H]21	0	0	14.6µM	0	0	0
CCc1ccc(NC(=O)COC(=O)C2(c3ccc(Cl)cc3)CCCC2)cc1	0	?	18µM	0	?	0
COc1ccc(CN2CCOCC2)cc1OC	0	0	0	0	0	0
CCOc1ccc(CCNC(=O)c2cc3c(-c4ccc(OC)c(OC)c4)nn(C)c3s2)cc1OCC	-	0	23.1µM	-	-	-
Cn1c(=O)c2c(ncn2Cc2ccc(Cl)c(Cl)c2)n(C)c1=O	0	?	2.6µM	0	0	0
Cc1c(CC(=O)NCc2ccccc2)c(=O)oc2c(C)c(O)ccc12	-	13µM	?	-	-	-
COc1cc(Cl)c(NC(=O)CN(C)S(=O)(=O)c2ccc3[nH]c4c(c3c2)CCCC4)c(OC)c1	-	0	0	-	-	-
COc1ccc(/C=C/C(=O)Nc2cc(C)nn2-c2nc3ccccc3[nH]2)cc1	?	?	16µM	0	18µM	0
CCOC(=O)[C@]12CCC=C1N(Cc1cccc3ccccc13)C(=O)[C@H](CC(=O)NCCC(C)C)C2	-	?	16µM	-	-	-
Nc1ccc2oc(=O)c(-c3ccccc3)cc2c1	0	0	0	0	?	0
